# Screening results: PubChem, National Center for Advancing Translational Sciences (NCATS)
# Pf growth 48h – Primary qHTS for delayed death inhibitors of the malarial parasite plastid, 48 hour incubation; P. falciparum luciferase growth in erythrocytes, 48 h; Potency, µM (top dose mostly 28.7 µM), for the others: top-dose activity change, negative = inhibition, hits mostly inhibitors; hit rate 5.9% among 310,000
#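 Luminescence readout; reporter = integrated firefly luciferase in P. falciparum. RBC culture at 2% hematocrit, 0.1% parasitemia final, 37 C/5% CO2; decreased signal taken as growth inhibition.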
# Pf growth 96h – Primary qHTS for delayed death inhibitors of the malarial parasite plastid, 96 hour incubation. P. falciparum luciferase reporter growth, 96 h. Potency, µM (doses to about 28.7 µM), for inactives: top-dose activity change, negative = inhibition, hits mostly inhibitors. hit rate 6.9% among 320,000. AID 504834, 2011
#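 Parasite growth measured via integrated firefly luciferase reporter in P. falciparum. Infected erythrocytes at 2% hematocrit, 0.05% parasitemia final were treated 96 hours at 37 C under 5% CO2, and luminescence was read.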
# AMA1 RON2 block – qHTS for Inhibitors of AMA1-RON; Towards Development of Antimalarial Drug Lead: Primary Screen. Plasmodium falciparum AMA1 (3D7) - RON2 peptide interaction. AlphaScreen AMA1-biotinylated RON2 peptide binding. Potency, µM (top dose mostly 58.2 µM), inactives show top-dose activity change, negative = inhibition, usual class: inhibitors. hit rate 0.2% among 360,000;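 also: 0% = vehicle wells and -100% = peptide control; nearly all actives have a fitted effect of over 45% in size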
#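 AMA1 (3D7) with his tag at 25 nM final met compounds first, then biotinylated RON2 peptide at 25 nM; detection used donor plus acceptor beads, 10 µg/mL apiece, read by AlphaScreen after 30 min at room temperature.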
# AmpC no deterg – qHTS Inhibitors of AmpC Beta-Lactamase (assay without detergent) | P00811 | AmpC nitrocefin hydrolysis, absorbance 480 nm, 0.0001% Triton | Potency, µM (series often up to 57.1 µM), for inactives: top-dose activity change, negative = inhibition, usual class: inhibitors | hit rate 0.52% among 330,000;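 also: plate controls were no compound for no effect and no enzyme for full effect; nearly all actives have a fitted effect of over 20% in size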
# Target sequence (P00811 whole entry, looked up): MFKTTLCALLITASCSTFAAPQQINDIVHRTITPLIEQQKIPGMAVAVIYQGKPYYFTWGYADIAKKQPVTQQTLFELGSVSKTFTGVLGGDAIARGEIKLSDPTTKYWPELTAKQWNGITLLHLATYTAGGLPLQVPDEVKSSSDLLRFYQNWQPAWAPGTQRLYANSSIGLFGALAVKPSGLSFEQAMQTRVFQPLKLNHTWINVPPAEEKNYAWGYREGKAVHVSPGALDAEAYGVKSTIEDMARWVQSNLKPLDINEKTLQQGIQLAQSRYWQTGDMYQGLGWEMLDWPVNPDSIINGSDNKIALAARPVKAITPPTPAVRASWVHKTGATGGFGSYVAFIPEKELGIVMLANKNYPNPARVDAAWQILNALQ
#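 AmpC (5.3 nM in the dispensed reagent) in 20 mM phosphate pH 7.0 with 0.01% (detergent screen) or 0.0001% Triton X-100 was preincubated with compounds for 15 min at room temperature. Nitrocefin was then added from an 800 uM solution, and hydrolysis was followed at 480 nm.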
# AmpC inh detg – qHTS Inhibitors of AmpC Beta-Lactamase (assay with detergent); AmpC hydrolysis of nitrocefin, absorbance 480 nm, 0.01% Triton; Potency, µM (doses to about 114 µM), without a hit: at the highest dose activity change, negative = inhibition, actives largely listed as inhibitors; hit rate 0.041% among 370,000;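 also: 0% = no-compound wells and -100% = no-enzyme wells; nearly all actives have a fitted effect of over 25% in size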
#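 AmpC (5.3 nM in the dispensed reagent) in 20 mM phosphate pH 7.0 with 0.01% (detergent screen) or 0.0001% Triton X-100 was preincubated with compounds for 15 min at room temperature. Nitrocefin was then added from an 800 uM solution, and hydrolysis was followed at 480 nm.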
# HCV inhibitor – qHTS Assay for Inhibitors of Hepatitis C Virus (HCV) | Huh7.5.1 HCVcc-Cre infection, luciferase reporter, 44 h | Potency, µM (titrated, usually from 41.8 µM), for inactives: at the highest dose activity change, negative = inhibition, hits mostly inhibitors | hit rate 3.4% among 340,000 | AID 651820, 2012
#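 Cells seeded at 1,000/well and cultured 4 h, then compounds added followed by HCVcc-Cre virus (~0.5 moi). After 44 h further culture, luciferase substrate was added, plates held 15 min at room temperature, and luminescence read for 15 sec.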
# Starred values were filed as active, the others as inactive; ? = inconclusive; . = not tested or not shown; [ ] = dose if it differs, or a comment. An excerpt weighted towards active compounds, which were near 11% of everything screened. Calls follow the shape of the dose curve; as a rule, active = well fitted curve in the direction sought with a large enough effect; inconclusive = small, poorly fitted or top-dose-only effect, or another doubt; inactive = no such curve, though single readings can be large; an effect the other way counts as inactive or inconclusive. Unless noted, % is scaled to controls: 0 for no effect and ±100 for the full control effect; potency is read from the fitted curve at half-maximal effect.
SMILES,Pf growth 48h,Pf growth 96h,AMA1 RON2 block,AmpC no deterg,AmpC inh detg,HCV inhibitor
Cc1ccc(C)c(CN2C(=O)C3(c4ccccc42)N(c2cccc(C(F)(F)F)c2)C(=O)CS3(=O)=O)c1 (stereo not drawn),.,.,.,.,20%,.
O=C(CSc1nnc(Cn2nnc3ccccc32)o1)Nc1cccc(Cl)c1,13%,119%,11%,-36%,-2%,17%
CN(C)c1ccc(CNC(=O)c2ccc(Cn3c(SCc4ccccc4)nc4cccnc43)cc2)cc1,.,.,.,.,21%,.
Cc1ccc(C)c(/C=C/C(=O)c2ccccc(=O)c2O)c1,4.1µM*,1.5µM*,33%,-32%,-1%,?
CCN(CC)S(=O)(=O)c1cc(NC(=O)C2CC(=O)N(Cc3ccccc3)C2)ccc1Cl (stereo not drawn),10µM*,?,52%,48%,?,11µM*
O=C(Cc1cccs1)NC1CC(=O)N(c2ccc(F)cc2)C1 (stereo not drawn),.,.,.,.,1%,.
CCOC(=O)N1CCN(C(=O)C2CCN(S(=O)(=O)c3cc(Cl)ccc3Cl)CC2)CC1,7.4µM*,29%,-5%,109%,-11%,-1%
c1ccc(-c2nnc(-c3ccccn3)nc2NC2CCCCC2)cc1,0.93µM*,.,10%,-10%,-6%,1.6µM*
COc1ccc(S(=O)(=O)c2c(O)c(C)cc(NS(=O)(=O)c3ccc(Cl)cc3)c2C(C)C)cc1,.,.,.,.,4%,.
O=C(C1CCN(S(=O)(=O)c2ccccc2F)CC1)N1CCN(Cc2ccc3c(c2)OCO3)CC1,?,?,8%,145%,-10%,13µM*
Fc1ccccc1CNC1CN2CCC1CC2 (stereo not drawn),9%,28%,-2%,-18%,1%,16%
CCC(=O)Nc1cccc(C2=NOC3(C2)C[C@@H](C(N)=O)N(C(=O)C(c2ccccc2)c2ccccc2)C3)c1 (stereo partly drawn),25%,?,-10%,147%,-1%,?
COc1ccccc1N1CCN(C(=O)CSc2n[nH]c(-c3ccccc3Cl)n2)CC1,.,.,.,.,1%,.
CCOC(=O)CN1C2=NCCN2c2ccccc21,23%,.,13%,-15%,-14%,?
CCOc1ccc(NC(=O)CSc2nnc3scc(-c4ccc(Cl)cc4)n23)cc1,.,.,.,.,7%,.
CC(C)(C)c1ccc(-c2n[nH]c(=S)n2-c2ccccc2)cc1,310%,2.9µM*,42%,66%,-10%,-5%
Cc1nc(-c2ccccc2)sc1-c1ccc(SCC(=O)NCc2ccccc2Cl)nn1,.,.,.,.,-8%,.
O=C(Nc1ccc(CN2CCCCC2)cc1)c1cccc(Br)c1,?,?,-7%,-20%,0%,?
COC(=O)c1ccccc1NC(=O)c1cc(CN2CCCC2)on1,.,.,.,.,21%,.
C/C(N)=C(/C#N)C(=O)CSc1nc2ccccc2c(=O)n1CCCOC(C)C,?,?,8%,20%,1%,11%
Cc1ccc(CNc2ccc(-c3nc(-c4ccco4)no3)cc2[N+](=O)[O-])cc1,.,.,.,.,10%,.
COc1ccc(C2=NNC(=Nc3cc(S(=O)(=O)N(C)C)ccc3C)SC2)c(OC)c1,1.7µM*,-13%,-5%,-13%,1%,13µM*
CCc1ccc(NCc2cc3ccc(OC)cc3n(CC(=O)Nc3ccccc3OC)c2=O)cc1,.,.,.,.,-3%,.
Nc1c(Cl)cc(C2=NCCn3c2c2ccc([N+](=O)[O-])cc2[n+]3[O-])cc1Cl,13µM*,?,26%,-5%,-5%,10µM*
COc1cc(CNc2ccc(C(=O)O)cc2)cc(Br)c1OCC(=O)NC(C)(C)C,-11%,-2%,7%,-34%,-12%,12%
SMILES,Pf growth 48h,Pf growth 96h,AMA1 RON2 block,AmpC no deterg,AmpC inh detg,HCV inhibitor
CC(C)OCc1cc(CN2CCN(c3ccccc3)CC2)c(O)c2ncccc12,.,.,.,.,19%,.
COc1ccc2c(c1)c1c(c(=O)n(-c3ccccc3C)c(=O)n1CC(N)=O)n2C,.,.,.,.,28%,.
Cc1ccc(NC(=O)COC(=O)c2ccc3c(c2)NC(=O)C2CCCN32)cc1 (stereo not drawn),10µM*,11%,-10%,-27%,0%,10µM*
CCCCC(=O)N1CCCC(c2nc3c(nnn3Cc3cc(C)ccc3C)c(=O)[nH]2)C1 (stereo not drawn),8.3µM*,?,-2%,56%,-1%,.
CCOc1ccc(NC(=O)c2cc3sc(Cl)cc3n2CC)cc1,.,.,.,.,-5%,.
Cc1ccc(NC(=O)C2CC(=O)N(Cc3ccccc3)C2)cc1S(=O)(=O)N1CCCCCC1 (stereo not drawn),?,12µM*,-6%,50%,1%,8.9µM*
COc1ccc(N2CC3=C(C2=O)C(c2ccc(Br)cc2)NC(=O)N3C)cc1 (stereo not drawn),.,.,.,.,-1%,.
CCOc1ccc(-c2cn3c(n2)sc2cc(C(=O)NCCCN(CC)CC)ccc23)cc1,.,.,.,.,3%,.
CC(C)(C)n1cc(C(=O)c2ccccc2)cc1-c1ccccc1,12µM*,?,?,-9%,-2%,?
CCOc1cc(C2CC(=O)NC3=C2C(=O)C(C(=O)OC)C(C)C3)cc(Cl)c1O (stereo not drawn),1.2µM*,-43%,-8%,-20%,-4%,10%
CCO[C@H]1OC(C(=O)NCc2nc3ccccc3[nH]2)=C[C@@H](C2CCCCC2)[C@@H]1CCCO,?,9.3µM*,1%,106%,3%,-6%
CC1CN(C(=O)c2cc(-c3ccncc3)nc3ccccc23)CC(C)O1 (stereo not drawn),-29%,-10%,8%,-4%,-11%,3%
CCOC(=O)c1c(C)n(C)c2ccc(O)c(CN3CCC(C)CC3)c12,?,10µM*,-5%,-7%,-13%,?
CN1C[C@H](C(=O)N[C@]2(C)O[C@@]3(O)[C@@H]4CCCN4C(=O)[C@H](Cc4ccccc4)N3C2=O)CC2c3cccc4[nH]cc(c34)C[C@H]21 (stereo partly drawn),1.9µM*,1.3µM*,-7%,209%,?,14%
CCCCCn1c(=O)c(C(=O)NCc2ccccc2Cl)c(O)c2ccccc21,7.4µM*,?,5%,-19%,?,6%
CCCCCCCCn1c(=O)c(C(=O)OC)c(N)c2ccccc21,15µM*,?,-14%,68%,-1%,13µM*
O=[N+]([O-])c1ccc(S(=O)(=O)Nc2nnc(C(F)(F)F)s2)cc1,22%,10µM*,-14%,-23%,4%,11%
Cc1ccc(CN(C)C(=O)c2cccc(S(=O)(=O)N3CCN(c4ccccc4)CC3)c2)cc1,.,.,-3%[11.6 µM],.,.,?
O=C(CCCn1c(=O)[nH]c2ccccc2c1=O)N1CCN(c2ccccc2)CC1,.,.,.,.,-2%,.
CCOC(=O)CN1C(=O)COc2ccc(Cl)cc21,16%,?,1%,-9%,?,16%
C#Cc1cccc(C(=O)N(Cc2cccnc2)CC2CCCN(C3CCCCC3)C2)c1 (stereo not drawn),.,.,10%,.,.,.
COc1ccc(CC(=O)O/N=C(\N)Cc2cccc3ccccc23)cc1,?,12µM*,21%,-27%,?,9%
CCOc1ccc(NC(=O)CSc2nnc(-c3ccncc3)n2-c2ccccc2)cc1,.,.,.,.,4%,.
COc1cccc(CN2CCC(Oc3ccc(C(=O)NCc4ccccn4)cc3)CC2)c1O,?,6.6µM*,-14%,4%,?,-20%
